# Data: the supplement of paper PMC10515830
# Structures can show the parent of a compound that is named as a salt.
# Tested on: Danio rerio larvae (5 dpf)
# Assay: difference in excitability vs DMSO (percentage points); higher = more excitable than DMSO
# Details: 10 µM; exposure time 6 h
# Outline: (§1)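 Wild-type zebrafish larvae at 5 dpf were kept in 96-well plates and exposed for 6 h to 100 µL egg water holding library compound at a final concentration of 10 µM. From 3 h into exposure, the plates were held at 28.5 ℃ and photographed every 6 s through a 3-h programme of moving lines and 100 ms, 400Hz tones. Each behaviour was scored by Z-LaP Tracker, a DeepLabCut model, and averaged over 48 larvae per compound. Every value gives the compound mean minus the vehicle control mean, in percentage points.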
row,Compound,difference in excitability
1,C[C@H]1COc2c(N3CCN(C)CC3)c(F)cc3c(=O)c(C(=O)O)cn1c23 [Levofloxacin],-4.09
2,CC(C)(C(=O)c1cccnc1)c1cccnc1 [Metyrapone],1.48
3,NS(=O)(=O)c1cc2c(cc1C(F)(F)F)NCNS2(=O)=O [Hydroflumethiazide],2.46
4,CC(C)C(=O)OCC(=O)[C@@]12O[C@H](C3CCCCC3)O[C@@H]1C[C@H]1[C@@H]3CCC4=CC(=O)C=C[C@]4(C)[C@H]3[C@@H](O)C[C@@]12C [Ciclesonide],9.7
5,CN1CCC[C@@H]1CCO[C@](C)(c1ccccc1)c1ccc(Cl)cc1 [Clemastine (fumarate)],26.5
6,CC(=O)O[C@]1(C(C)=O)CC[C@H]2[C@@H]3C=C(C)C4=CC(=O)CC[C@]4(C)[C@H]3CC[C@@]21C [Megestryl Acetate],20.8

# Tested on: Danio rerio larvae (5 dpf)
# Assay: difference in startle response vs DMSO (percentage points); higher = stronger startle than DMSO
# Details: 10 µM; exposure time 6 h
# Outline: as §1
row,Compound,difference in startle response
1,COc1cc(Cc2cnc(N)nc2N)cc(OC)c1OC [Trimethoprim],3.93
2,C=CC[N+]1([C@H]2C[C@H]3[C@@H]4CC[C@H]5C[C@H](O)[C@@H](N6CCOCC6)C[C@]5(C)[C@H]4CC[C@]3(C)[C@H]2OC(C)=O)CCCC1 [Rocuronium (bromide)],-3.01
3,CCOc1ccc2ccccc2c1C(=O)N[C@@H]1C(=O)N2[C@@H]1SC(C)(C)[C@@H]2C(=O)O [Nafcillin (sodium salt hydrate)],-0.0381
4,CN1C(C(=O)Nc2ccccn2)=C(O)c2ccccc2S1(=O)=O [Piroxicam],0.219
5,CC(=O)O[C@H]1C[C@@H]2CC[C@@H]3[C@H](CC[C@@]4(C)[C@H]3C[C@H]([N+]3(C)CCCCC3)[C@@H]4OC(C)=O)[C@@]2(C)C[C@@H]1N1CCCCC1 [Vecuronium (bromide)],-0.798
6,O=C1[C@@H]2[C@H]3CC[C@H](C3)[C@@H]2C(=O)N1C[C@@H]1CCCC[C@H]1CN1CCN(c2nsc3ccccc23)CC1 [Lurasidone],6.61
7,CC(=O)CCCCn1c(=O)c2c(ncn2C)n(C)c1=O [Pentoxifylline],2.26
8,CNS(=O)(=O)CCc1ccc2[nH]cc(C3CCN(C)CC3)c2c1 [Naratriptan (hydrochloride)],2.03
9,C[C@]12C=CC(=O)C=C1CC[C@@H]1[C@@H]2[C@@H](O)C[C@@]2(C)[C@H]1CC[C@]2(O)C(=O)CO [Prednisolone],3.42
10,CN(C)CCC(c1ccc(Cl)cc1)c1ccccn1 (centres undefined) [Chlorpheniramine (maleate)],-4.13
11,COc1ccc2c(c1)c(CC(=O)O)c(C)n2C(=O)c1ccc(Cl)cc1 [Indomethacin],1.79
12,COc1ccc(C(=O)CC(=O)c2ccc(C(C)(C)C)cc2)cc1 [Avobenzone],-2.54
13,Cc1cc(C(C)(C)C)c(O)c(C)c1CC1=NCCN1 [Oxymetazoline (hydrochloride)],-0.966
14,N[C@@H]1CCCCN(c2c(F)cc3c(=O)c(C(=O)O)cn(C4CC4)c3c2Cl)C1 [Besifloxacin (hydrochloride)],0.0054
15,Cc1ccccc1N1C(=O)c2cc(S(N)(=O)=O)c(Cl)cc2NC1C (centres undefined) [Metolazone],4.85
16,CNCc1ccc(-c2[nH]c3cc(F)cc4c3c2CCNC4=O)cc1 [Rucaparib],5.43
17,Nc1nc(F)nc2c1ncn2[C@@H]1O[C@H](COP(=O)(O)O)[C@@H](O)[C@@H]1O [Fludarabine Phosphate],-0.759
18,C=C[C@H]1CN2CC[C@H]1C[C@H]2[C@H](O)c1ccnc2ccc(OC)cc12 [Quinine],10.1
19,O=c1[nH]cc(F)c(=O)[nH]1 [5-Fluorouracil],-1.7

row,Compound,difference in startle response
1,CCCN(CCc1cccs1)[C@H]1CCc2c(O)cccc2C1 [Rotigotine],-3.78
2,CN(C)C(=O)c1cc2cnc(Nc3ccc(N4CCNCC4)cn3)nc2n1C1CCCC1,-7.97
3,OCCN(CCO)c1nc(N2CCCCC2)c2nc(N(CCO)CCO)nc(N3CCCCC3)c2n1 [Dipyridamole],3.31
4,COc1ccc(C[C@@H](C)NC[C@H](O)c2ccc(O)c(NC=O)c2)cc1 [Arformoterol (tartrate)],-8.57
5,O=C(O)COCCN1CCN(C(c2ccccc2)c2ccc(Cl)cc2)CC1 (centres undefined) [Cetirizine (hydrochloride)],2.46
6,CC1(C)C[C@@H]1C(=O)N/C(=C\CCCCSC[C@H](N)C(=O)O)C(=O)O [Cilastatin],11.7
7,CNCCC=C1c2ccccc2CCc2ccccc21 [Nortriptyline (hydrochloride)],4.3
8,CC(=O)OCC(=O)[C@@]1(OC(C)=O)[C@@H](C)C[C@H]2[C@@H]3C[C@H](F)C4=CC(=O)C=C[C@]4(C)[C@@]3(F)[C@@H](O)C[C@@]21C [Diflorasone Diacetate],-5.05
9,CC(=O)OCC(CCn1cnc2cnc(N)nc21)COC(C)=O [Famciclovir],6.99
10,COc1cc(CNC(=O)CCCC/C=C/C(C)C)ccc1O [Capsaicin],8.06
11,CN(C)C/C=C/C(=O)Nc1cc2c(Nc3ccc(F)c(Cl)c3)ncnc2cc1O[C@H]1CCOC1 [Afatinib (maleate)],-1.05
12,COc1ccc(CC(C)NCC(O)c2ccc(O)c(NC=O)c2)cc1 (centres undefined) [Formoterol (hemifumarate hydrate)],-13.1
13,OC[C@H]1NC[C@H](O)[C@@H](O)[C@H]1O [1-Deoxygalactonojirimycin (hydrochloride)],1.49
14,C[C@H]1COc2c(N3CCN(C)CC3)c(F)cc3c(=O)c(C(=O)O)cn1c23 [Levofloxacin],1.07
15,CC(C)(C(=O)c1cccnc1)c1cccnc1 [Metyrapone],5.62
16,NS(=O)(=O)c1cc2c(cc1C(F)(F)F)NCNS2(=O)=O [Hydroflumethiazide],7.8
17,CC(C)C(=O)OCC(=O)[C@@]12O[C@H](C3CCCCC3)O[C@@H]1C[C@H]1[C@@H]3CCC4=CC(=O)C=C[C@]4(C)[C@H]3[C@@H](O)C[C@@]12C [Ciclesonide],-3.59
18,CN1CCC[C@@H]1CCO[C@](C)(c1ccccc1)c1ccc(Cl)cc1 [Clemastine (fumarate)],-6.88
19,CC(=O)O[C@]1(C(C)=O)CC[C@H]2[C@@H]3C=C(C)C4=CC(=O)CC[C@]4(C)[C@H]3CC[C@@]21C [Megestryl Acetate],-4.3
